The text below walks through data of PubChem BioAssay AID1578 (Sanford-Burnham Center for Chemical Genomics, 2009).

Among all 290,000 compounds or so, about 3,000 (1%) were called active. Cut-off read from the data, not from the text of the source: active = inhibition mostly above about 36% (no sharp cut-off); inactive = mostly below about 34%. Only a selection was taken, and actives are over-represented in it overall.

This experiment in a line: inhibition of NOD1-driven NF-kB reporter – cell-based, luminescence, uHTS, primary screen (AID 1578).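 Note: HEK-293T reporter cells stimulated with the NOD1 agonist gamma-tri-DAP.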 The note with it: NOD1-driven NF-kB luciferase reporter cells, at 4 µM, stronger effect = higher value.
On to `CC(C)CCNC(=S)Nc1ccc(Br)cc1`, for which the inhibition was -18.8% (inactive).
With `CC(=O)CSc1nnc2c3ccccc3nc(C(C)(C)C)n12` the figure was -19.2% (inactive); with `CN(C)C=NC(=O)c1cc(C(=O)c2ccc(Cl)cc2Cl)c[nH]1`, 59.7% (active).
On to `O=c1[nH]cnc2c1sc1nc(-c3ccccc3)c3c(c12)CCCC3`, for which the inhibition was 34.8% (inactive).
In the case of `OCCN1CCN(CC(O)COC(c2ccc(F)cc2)c2ccc(F)cc2)CC1` (stereo not drawn) it was -11.1% (inactive); in that of `Cc1cc(C)c(C(CC(=O)c2cccs2)C(C#N)C#N)c(C)c1` (stereo not drawn), 26.3% (inactive).
In the case of `Cn1ncc2c(Nc3ccc(Cl)c(Cl)c3)ncnc21` it was -5.2% (inactive); in that of `Cc1[nH]nc2c1C(c1ccsc1)C(C#N)=C(N)O2` (stereo not drawn), -7.7% (inactive); in that of `CC(=O)Nc1nc(-c2ccccc2)c(-c2ccccc2)o1`, -5.3% (inactive).
For `O=C(CSCc1ccccc1)NNc1c(F)c(F)cc(F)c1F`, the inhibition is 34.4% (active).
For `CCCCC[n+]1cccc2c3ccccc3ccc21`, the inhibition was 33.7% (inactive).
Consider `O=[N+]([O-])c1cccc(-c2nc3ccccc3s/c2=N/O)c1`, for which the inhibition was 2.3% (inactive).
Turning to `COc1cc(S(=O)(=O)NCc2ccc3c(c2)OCO3)ccc1Cl`, the inhibition is -0.2% (inactive).
With `O=C(COC(=O)COc1ccccc1[N+](=O)[O-])Nc1ccccc1Br` the figure was 9.3% (inactive); with `COC(=O)c1ccc(NC(=O)NCCCl)cc1`, -34.1% (inactive).
In the case of `CCOC(=O)N1CCN(C(=O)C2CCC(=O)N2C(C)C)CC1` (stereo not drawn) it was 3.6% (inactive); in that of `CN(C)CCC(=O)c1ccc2c(c1)OCO2`, 59.1% (active); in that of `CCC(C)[C@H](NC(=O)Nc1ccccc1F)C(=O)O` (stereo partly drawn), -12.6% (inactive).
Regarding `C=CCN1C(=O)N/C(=C/c2ccc(C)o2)C1=O`, the inhibition was -35.1% (inactive).
In the case of `NC(=O)c1cc2ccc(O)cc2oc1=Nc1ccccc1`, the inhibition was 92.8% (active).
Consider `CC1(C)Cc2nc(N)c(=O)sc2C1`, for which the inhibition was 5.3% (inactive).
Take `COc1cccc(N2C(=O)N(c3ccccc3Cl)C3CS(=O)(=O)CC32)c1` (stereo not drawn): the inhibition was -14.5% (inactive).
In the case of `Clc1nc(-c2cccnc2)nc2scc(-c3ccccc3)c12`, the inhibition was -5% (inactive).
In the case of `C/C(=N\N=C(N)N)c1cc(Cl)ccc1Cl` it was -23.9% (inactive).
In the case of `CCOC(=O)C(=Cc1ccccc1OC)C(=O)OCC` it was 47.6% (active).
With `COc1ccc(-c2c3c(nc4sc5c(=O)[nH]c(C)nc5c24)CCC3)cc1` the figure was -23.6% (inactive).
`COc1cc2ncnc(NCc3cccc(Cl)c3)c2cc1OC`: the inhibition is 44.2% (inactive).
With `Cc1ccc(Cl)cc1N1CCN(S(=O)(=O)c2ccc3[nH]c(=O)ccc3c2)CC1` the figure was 5.1% (inactive); with `COc1cccc(CNC(=O)C(C)n2nc(C)n3c(cc4occc43)c2=O)c1` (stereo not drawn), -11.7% (inactive).
`COc1cccc(COc2ccccc2C2Nc3ccc(Br)cc3C(=O)N2NC(=O)c2ccncc2)c1` (stereo not drawn): the inhibition is 9.7% (inactive).
With `CC(NC(=O)C1CC=CCC1C(=O)O)C1CC2CCC1C2` (stereo not drawn) the figure was -30.7% (inactive).
In the case of `C/C(=N\NC(=O)C1(C)CC1(Br)Br)c1ccc(NC(=O)c2ccc(C)o2)cc1` (stereo not drawn) it was 13.4% (inactive).
With `CCN(CC(=O)Nc1ccc(NC(C)=O)cc1)C(=O)C1COc2ccccc2O1` (stereo not drawn) the figure was -17.6% (inactive).
Turning to `C/C(=N\Nc1ncc(Cl)cc1Cl)c1ccc(C#N)cc1`, the inhibition is -40.4% (inactive).
With `COc1cc(/C=C2/C(=O)NN(c3ccc(F)cc3)C2=O)cc(Cl)c1O` the figure was 12.2% (inactive); with `O=c1nc(SCc2ccccc2Cl)nc(-c2ccc(Cl)cc2)[nH]1`, 57.8% (active); with `Nc1nnnn1/N=C/c1ccccc1`, -4% (inactive).
Turning to `S=C(NCc1ccccc1)Nc1cccc2cnccc12`, the inhibition is 41.4% (inactive).
In the case of `Cc1cccc(N2CCN(Cc3nc(-c4ccc(F)cc4F)oc3C)CC2)n1`, the inhibition is -6.3% (inactive).
In the case of `O=C(CCl)N(C1CCCC1)C1CCS(=O)(=O)C1` (stereo not drawn), the inhibition is 35.5% (inactive).
Turning to `CCOC(=O)c1sc(NC(=O)c2cccc(S(=O)(=O)N3c4ccccc4CC3C)c2)cc1C` (stereo not drawn), the inhibition was 6.7% (inactive).
As to `COc1ccc(NC2CCCN(C(=O)CCCN3CCCCC3=O)C2)cc1` (stereo not drawn), the inhibition is 19.3% (inactive).
On to `COc1ccccc1N(C(=O)c1ccco1)C(C(=O)NC1CCCC1)c1ccc(N2CCOCC2)cc1` (stereo not drawn), for which the inhibition is 37.6% (inactive).
`CC(=O)Nc1ccc(S(=O)(=O)N2CCCC2C(=O)Nc2ccc3c(c2)OCCO3)cc1` (stereo not drawn): the inhibition is -17.3% (inactive).
On to `Cc1cc(C)cc(NC2=C(N)C(=O)c3ccccc3C2=O)c1`, for which the inhibition was -4.5% (inactive).
As to `O=C(NCCNC(=O)c1ccccc1F)c1ccccn1`, the inhibition was -8.2% (inactive).
With `c1ccc(-n2ncc3c(N4CCC5(CC4)OCCO5)ncnc32)cc1` the figure was -67% (inactive); with `COc1cccc(CN(C)c2nc(-c3cccs3)nc3ccccc23)c1`, 7.9% (inactive); with `CN(C)/C=C1\N=C(c2cccnc2Oc2ccc(Cl)cc2)OC1=O`, -11.9% (inactive).
With `C/C(=N\NC(=O)c1nn(C)cc1Br)c1ccncc1` the figure was -3.7% (inactive).
With `COc1ccc(CCNC(=O)c2ccccc2NC(=O)C2=C(C)OCCS2)c(OC)c1` the figure was 51.1% (active); with `Cn1cc(C(=O)NCc2cccs2)c(=O)c2cc(S(=O)(=O)N3CCCC3)ccc21`, 53% (inactive).
For the molecule `CCCN(CC(=O)Nc1ccc(C(N)=O)cc1)CC(=O)Nc1ccc(F)c(F)c1F`, the inhibition was 38.1% (active).
In the case of `CCOC(=O)CCNC(=O)N1CCCC(Cc2ccccc2)(C(=O)OCC)C1` (stereo not drawn), the inhibition was -26.2% (inactive).
Turning to `CC1(O)CC(c2ccc(Cl)cc2)=NN1C(=O)c1ccc([N+](=O)[O-])cc1` (stereo not drawn), the inhibition was 92.3% (active).
Take `CCN1C(=O)CS/C1=N\S(=O)(=O)c1ccccc1`: the inhibition is 4.8% (inactive).
With `CCCn1c(N)c(N(CCOC)C(=O)/C=C/c2cccc(Cl)c2)c(=O)[nH]c1=O` the figure was -16.5% (inactive); with `CCOc1ccc(NC(c2ccccc2)P(=O)(OC)OC)cc1` (stereo not drawn), 73.2% (active).
Consider `CCCCn1c(SCC(=O)N2CCC(C)CC2)nc2ccsc2c1=O`, for which the inhibition was -16.2% (inactive).
Regarding `O=[N+]([O-])c1cc(/C=N\Nc2ccccn2)ccc1Cl`, the inhibition is -18.5% (inactive).
In the case of `CC1(C)Cc2ccccc2C2=NNC(=O)C2=N1` it was 41.8% (active); in that of `Cc1ccc(C(=O)N(CC#N)CC#N)cc1C`, -16.5% (inactive).
In the case of `CC(C)(C)n1cnc2cc(NS(=O)(=O)c3ccc(Br)cc3)ccc21` it was 7.7% (inactive).
